# Experimental data as given in ChEMBL document CHEMBL3988442, “University of Dundee, Small-Polar-MMV Screening Library” (2021).
# Screen size: about 48,000 compounds; about 13,000 (27%) showed an effect of 50% or more. The list shows a part of the results.
# Tested on: Wolbachia pipientis
# Test: Anti-Wolbachia Cell-Based Screen
# Type: functional
# Design: scale not given: in the data most compounds retested in dose-response had high values
# Conditions: 5 µM
row,SMILES,Percent Effect
1,O=C(Nc1nncs1)NC1CCc2ccccc21 (stereo unspecified),-2.226%
2,COc1ccnc(N2CCCN(C(=O)Cc3ccc(C)s3)CC2)n1,128.9%
3,Cc1cccc(CN2CCc3c(nc(N4CCCCC4C)[nH]c3=O)C2)n1 (stereo unspecified),-2.625%
4,Cc1ccc(C(=O)N2CCOC(c3nc(-c4ncccn4)no3)C2)cc1 (stereo unspecified),94.58%
5,CC(c1ccc(Cl)cc1)N1CCN(CCS(N)(=O)=O)CC1 (stereo unspecified),-4.709%
6,N#Cc1ccc(F)c(CN2CCc3sccc3C2)c1,10.21%
7,Cc1n[nH]c(C2CN(C(=O)c3ccc(=O)n(C)c3)CCO2)n1 (stereo unspecified),-1.43%
8,NC(=O)Cc1ccc(NC(=O)C2CCOCC2)cc1,-3.616%
9,Cc1ccccc1C(CNc1ncnc2c1CCNCC2)N(C)C (stereo unspecified),105.5%
10,CCc1n[nH]c(C2CN(CCc3cccs3)CCO2)n1 (stereo unspecified),2.973%
11,Cc1noc([C@@H]2C[C@H]3OCC[C@H]3N(Cc3sccc3C)C2)n1.O=C(O)C(F)(F)F,9.269%
12,CC1CCC2(CC1)Nc1ccccc1CO2 (stereo unspecified),93.91%
13,COc1ccccc1CN(Cc1cccnc1)CC1CCCO1.O=C(O)CC(O)(CC(=O)O)C(=O)O (stereo unspecified),117.4%
14,CCc1n[nH]c(C2CN(C(=O)Cc3ccc(C)nc3)CCO2)n1 (stereo unspecified),17.82%
15,N#Cc1cccnc1N1CCN(C(=O)c2cccs2)CC1,-4.28%
16,COc1ccccc1OCCC(=O)NCc1ncc(C)c(OC)c1C,-4.89%
17,CC(C)c1cc(C(=O)N2CCC3(CC2)c2ccccc2[C@@H](N)[C@@H]3O)cs1,119.3%
18,CCCc1noc(CCC(=O)N2CCCC2c2ccsc2)n1 (stereo unspecified),2.757%
19,CCN1CCOC(CNCc2cccc(OCc3ccccn3)c2)C1 (stereo unspecified),99.3%
20,O=C(C1CCOC1)N1CCN(CC(F)(F)F)c2ccccc21 (stereo unspecified),125.3%
21,CC(=O)N[C@H]1C[C@@H](c2nc(-c3ccc4c(c3)OCO4)no2)N(C)C1,-4.728%
22,CN1CCCCC1Cc1nc(Cc2cccc(F)c2)no1 (stereo unspecified),9.056%
23,O=C1NCCCCC1Sc1n[nH]c(=O)n1C1CC1 (stereo unspecified),-5.028%
24,COCCc1noc(CN(C)C(=O)C(C)N2CCc3ccccc3C2)n1 (stereo unspecified),110.4%
25,Cc1nn(CC(=O)NCc2cc3n(n2)CCCN(CC(C)C)C3)cc1Cl,-2.88%
26,O=C(CCOCC(F)(F)F)N1CCCC(n2ccnc2)C1 (stereo unspecified),105.8%

row,SMILES,Percent Effect
1,CCNc1ncc(C(=O)N2CCOC(CCCc3ccccc3)C2)cn1 (stereo unspecified),15.39%
2,Cc1nn(C)c(C)c1CCC(=O)N1CCCOC(Cn2cccn2)C1 (stereo unspecified),-1.849%
3,Cc1ccccc1-n1cc(CNc2ncnc3c2CCNCC3)cn1,113.8%
4,CC(C(=O)N1CCCC1)S(=O)(=O)Cc1noc(C(C)(C)C)n1 (stereo unspecified),-6.108%
5,CCOC(=O)C1CN(S(=O)(=O)C2CC2)Cc2ncn(CC)c21 (stereo unspecified),-2.058%
6,O=C(CC1CC1)N1CCC2(CC1)CN(c1ncc(F)cn1)CCO2,-18.12%
7,COc1nccnc1-c1cccc(-c2ccn(CC3COCCO3)n2)c1 (stereo unspecified),-15.38%
8,CC(C)N(Cc1ccccc1)Cc1csc(-c2ncccn2)n1,-35.25%
9,CN(Cc1ccc(F)cc1)CC1(O)CCN(C(=O)c2ccccn2)C1 (stereo unspecified),129.8%
10,COc1ccc(C2CC(=O)Nc3c2nc2n3CCCC2)cc1O (stereo unspecified),0.05289%
11,CC(C)Cc1nc(CN(C)CCOc2ccc(F)cc2)no1,5.016%
12,Cc1cccc(CN2C(=O)CO[C@@H]3CN(C4CCOCC4)C[C@H]32)c1.O=C(O)C(F)(F)F,109.7%
13,NCC1CCN(c2cnn(CCCn3cccn3)c(=O)c2)CC1,3.68%
14,Cc1ccc(OCCCNC(=O)NC(C)c2nncn2C)cc1 (stereo unspecified),6.672%
15,CC(=O)N1CCn2c(COCc3csc(C)n3)cnc2C1C (stereo unspecified),17.55%
16,O=C(CCN1CCOCC1)N1CCC(Cc2ccc(CO)cc2)C1 (stereo unspecified),-13.67%
17,O=C(Nc1ccc2scnc2c1)N1CCN([C@H]2CCCC[C@@H]2O)CC1,-4.588%
18,CSCCC(C)NC(=O)N1CCSC(C)(C)C1 (stereo unspecified),17.63%
19,Cl.Cn1cccc1C(=O)N1CCc2c(CNS(C)(=O)=O)cncc2C1,99.59%
20,CNC(=O)CS(=O)(=O)C1CCN(S(=O)(=O)c2cccc(Cl)c2C)CC1,-17.28%
21,Cn1ncc2c(=O)[nH]c(CN(Cc3ccco3)C3CCCC3)nc21,8.263%
22,CS(=O)(=O)N1C[C@@H]2CC[C@H](C1)N(CCC(=O)NCc1ccccc1F)C2,-8.664%
23,Cc1nc(C(C)(C)NCc2nnc(C(C)C)o2)sc1C,-6.227%
24,Cc1csc(C2CCCCN2C(=O)CCn2cncn2)n1 (stereo unspecified),8.818%
25,CN(Cc1cnn(C)c1)C(=O)CN1CCCC1Cn1cncn1 (stereo unspecified),-17.06%
